An excerpt weighted towards active compounds, which were near 4.8% of everything screened.
Beta apoptosis = blocks beta cell apoptosis. hit rate 0.8% among 300,000. protection from apoptosis, % (test concentration not listed). INS-1E cytokine-induced death, ATP luminescence, 48 h; percent of positive-control rescue, neutral wells zero;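 active = Every replicate reaches about 75%, or at least half do and their mean reaches it too, limit read from the data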;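 also: 0% = cytokine-treated negative control wells and 100% = positive control rescue; higher means more ATP so stronger rescue from cytokine killing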
CSC inhib = cancer stem cell inhibition; AID 2717; hit rate 1.1% among 300,000; inhibition, % at 7.5 µM; cancer stem cell-like cells viability, luminescence; in the data active = inhibition above about 75%; tested in HMLE shEcad cells
Calb FLC = affects C. albicans growth with fluconazole | C. albicans CaCi-2 (fluconazole-resistant clinical isolate) + fluconazole, Alamar Blue growth, 48 h | growth inhibition, % (no concentration beside the values) | hit rate 0.57% among 300,000;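 active = growth inhibition above about 58% in most replicates, limit read from the data, passing the limit was not always enough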;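 also: all wells also contain fluconazole at 8 µg/ml as a sub-toxic cotreatment; 0% = median of DMSO wells and 100% = median of geldanamycin control wells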
MPTP inh = blocks calcium-induced mitochondrial swelling. isolated mouse mitochondria, Ca2+ swelling absorbance, 30 min. inhibition, % at 10 µM. hit rate 1.4% among 360,000. AID 602449;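 active = inhibition of 50% or more, scaled per plate between neutral and stimulator controls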;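 also: 0% = DMSO wells given calcium and 100% = 1 mM EGTA wells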
Mdm2-MdmX inh = human Mdm2/MdmX binding inhibition; O15151+Q00987; SaOS-2 split-luciferase Mdm2/MdmX complementation, luminescence; inhibition, % at 8 µM; hit rate 3% among 330,000; AID 485346;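 active = inhibition of at least 50% at 8 µM in the primary screen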
Target sequence (O15151 whole entry, looked up): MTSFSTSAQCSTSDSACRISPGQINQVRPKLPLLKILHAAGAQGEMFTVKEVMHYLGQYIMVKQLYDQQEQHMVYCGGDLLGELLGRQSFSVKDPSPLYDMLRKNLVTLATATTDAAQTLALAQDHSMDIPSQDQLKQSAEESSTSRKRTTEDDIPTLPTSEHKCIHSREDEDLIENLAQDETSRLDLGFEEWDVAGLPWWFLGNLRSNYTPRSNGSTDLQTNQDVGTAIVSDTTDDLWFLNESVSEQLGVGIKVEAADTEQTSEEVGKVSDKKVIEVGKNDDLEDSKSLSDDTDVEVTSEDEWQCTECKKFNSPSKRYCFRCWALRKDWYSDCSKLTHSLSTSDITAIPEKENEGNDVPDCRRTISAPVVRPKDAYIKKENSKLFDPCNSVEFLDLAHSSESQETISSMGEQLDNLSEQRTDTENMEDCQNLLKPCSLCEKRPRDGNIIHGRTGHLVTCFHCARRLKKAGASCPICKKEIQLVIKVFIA
Target sequence (Q00987 whole entry, looked up): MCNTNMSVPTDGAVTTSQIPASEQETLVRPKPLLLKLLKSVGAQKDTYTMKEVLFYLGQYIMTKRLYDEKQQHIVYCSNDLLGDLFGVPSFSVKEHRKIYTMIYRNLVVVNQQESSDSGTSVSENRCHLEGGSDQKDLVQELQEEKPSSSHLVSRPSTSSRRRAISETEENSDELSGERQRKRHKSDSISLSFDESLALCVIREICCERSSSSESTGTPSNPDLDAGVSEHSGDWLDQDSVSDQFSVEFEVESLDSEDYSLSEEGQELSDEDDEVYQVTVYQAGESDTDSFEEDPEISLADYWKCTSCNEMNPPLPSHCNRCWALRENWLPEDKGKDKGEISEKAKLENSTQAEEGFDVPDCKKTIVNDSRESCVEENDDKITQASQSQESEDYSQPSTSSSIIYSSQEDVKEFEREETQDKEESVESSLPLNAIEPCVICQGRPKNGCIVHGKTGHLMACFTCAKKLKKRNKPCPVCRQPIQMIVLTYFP
MPTP counter = Rhodamine 123 counter-screen of mitochondrial pore hits. hit rate 78% among 5,000. inhibition, % at 10 µM. AID 624504. isolated mitochondria, membrane potential, Rhodamine 123 fluorescence. shares compounds with MPTP inh; in the data active = inhibition above about 22%;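 also: 0% = DMSO vehicle and 100% = positive control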
MPTP swell DR = dose response confirmation of mitochondrial permeability transition pore inhibitors; shares compounds with MPTP inh; isolated mitochondria swelling, absorbance; IC50, µM; hit rate 58% among 780; in the data active = IC50 below about 20 µM
MPTP counter DR = active in counter-screen for permeability transition pore inhibitors; AID 651564; isolated mitochondria counterscreen, fluorescence read-out; IC50, µM; shares compounds with MPTP inh; hit rate 49% among 780; in the data active = IC50 below about 80 µM
Active calls of the source: *.

For Cc1ccc(CNC(=S)NC2CCC(C(C)(C)C)CC2)cc1 (stereo not given) the results were Beta apoptosis 5, CSC inhib 21, Calb FLC 20, MPTP inh 51*, Mdm2-MdmX inh 23 and MPTP counter 106*.
For CC(C)c1cc(C(=O)NNC(=S)NCc2ccco2)c(O)c(C(C)C)c1 the results were Beta apoptosis 8, CSC inhib -5, Calb FLC 37, MPTP inh 85*, Mdm2-MdmX inh 34 and MPTP counter 83*.
For CCOc1ccc(N(Cc2ccc(OC)cc2)C(=O)c2ccco2)cc1 the results were Beta apoptosis -5, CSC inhib 10, Calb FLC 4, MPTP inh 3 and Mdm2-MdmX inh -4.
O=C(Cn1cc(COc2c(F)c(F)c(Br)c(F)c2F)nn1)c1ccc(O)cc1 was read as MPTP inh 0.
For Oc1ccc(Br)cc1-c1cc(-c2ccccc2Cl)[nH]n1 the results were Beta apoptosis -1, CSC inhib 24, Calb FLC 4, MPTP inh 74*, Mdm2-MdmX inh 20 and MPTP counter 59*.
For O=C(Nc1ccc(-c2nnc3n2CCCCC3)cc1)c1cc2ccccc2o1 the results were Beta apoptosis 6, CSC inhib -5, Calb FLC -16, MPTP inh 1 and Mdm2-MdmX inh 19.
Screening c1ccc(CNCCCNCCCCNCCCNCc2ccccc2)cc1 returned MPTP inh 84*, MPTP counter -2, MPTP swell DR 1.4* and MPTP counter DR >80.
Screening O=C(Nc1ccc(F)cc1)C(c1ccccc1OC(F)(F)F)N1CCN(C(=O)c2ccco2)CC1 (stereo not given) returned MPTP inh 1.
Screening NS(=O)(=O)c1cccc(NC(=O)CCN2C(=O)C3CCCCC3C2=O)c1 (stereo not given) returned Beta apoptosis 4, MPTP inh -1 and Mdm2-MdmX inh 14.
Screening O=C(c1ccc(-c2ccc([N+](=O)[O-])cc2)o1)N1CCCCC1 returned Beta apoptosis 5, CSC inhib 11, Calb FLC -11, MPTP inh 3 and Mdm2-MdmX inh -94.
For CN(C)S(=O)(=O)c1ccc(C(=O)OCC(=O)Nc2ccc3c(c2)OCO3)cc1 the results were Beta apoptosis -1, MPTP inh 0 and Mdm2-MdmX inh 2.
`c1ccc2c(c1)ncn2CCCOc1ccc2c(c1)CCC2` gave Beta apoptosis 71, CSC inhib -9, Calb FLC -26, MPTP inh 54*, Mdm2-MdmX inh -30 and MPTP counter 60*.
For Cc1cccc(OCC(=O)Nc2ccncc2)c1C the results were CSC inhib -3, Calb FLC 32, MPTP inh 82*, Mdm2-MdmX inh 10 and MPTP counter 87*.
`O=C1/C(=C/c2cccc(Br)c2)SC(=S)N1/N=C/c1cc([N+](=O)[O-])ccc1O` gave Beta apoptosis 10, CSC inhib 17, Calb FLC 8, MPTP inh 61*, Mdm2-MdmX inh 1, MPTP counter 12, MPTP swell DR 15* and MPTP counter DR <2.5*.
For CCN(CC)C(=O)c1ccc(Cc2cn(C)c3ccccc23)nc1 the results were MPTP inh 0.
Screening CCOc1ccccc1NC(=O)CSc1nc2nc(-c3cccs3)cc(C(F)(F)F)c2c(=O)[nH]1 returned Beta apoptosis 1, CSC inhib 54, Calb FLC 5, MPTP inh 69*, Mdm2-MdmX inh 4 and MPTP counter 55*.
Cc1cccc2c(=O)n3c(cc12)-c1[nH]c2ccccc2c1CC3 was read as MPTP inh 34.
`Cc1ccc(CN2CCSc3ccc(C(=O)N4CCN(c5ncccn5)CC4)cc32)cc1` gave Beta apoptosis 38, CSC inhib 2, Calb FLC 33, MPTP inh 66*, Mdm2-MdmX inh -2 and MPTP counter 95*.
CC1(C)CC2CC(C)(CN2S(=O)(=O)c2ccc(C(=O)Nc3ccc(S(=O)(=O)N4CCOCC4)cc3)cc2)C1 (stereo not given) was read as Beta apoptosis 56, Calb FLC -1, MPTP inh 44 and Mdm2-MdmX inh 30.
CCCc1cc(=O)[nH]c(SCc2cc(Cl)ccc2OC(F)F)n1 was read as Beta apoptosis 2, CSC inhib 20, Calb FLC 11, MPTP inh 71*, Mdm2-MdmX inh 14 and MPTP counter 55*.
Cc1ccc(Cl)cc1NC(=O)c1ccccc1OCC(=O)Nc1ccc(Cl)cc1 was read as Beta apoptosis 65, CSC inhib 78*, Calb FLC 5, MPTP inh 88*, Mdm2-MdmX inh 22 and MPTP counter 93*.
For Cc1cc(C)c(N2CCN(S(=O)(=O)N3CCCCCC3)CC2)c(C)c1 the results were Beta apoptosis 59, Calb FLC 4, MPTP inh 79*, Mdm2-MdmX inh 5, MPTP counter 13, MPTP swell DR inactive and MPTP counter DR 17*.
COc1ccc(OC)c(NC(=O)Nc2ccc(Cl)cc2)c1 was read as Beta apoptosis 6, CSC inhib 0, Calb FLC 20, MPTP inh 91*, Mdm2-MdmX inh 11 and MPTP counter 69*.
Screening COC(=O)c1cccc(NC(=S)NCc2ccc(Cl)cc2)c1 returned Beta apoptosis 0, CSC inhib -8, Calb FLC -46, MPTP inh 94*, Mdm2-MdmX inh 30 and MPTP counter 107*.
For O=C(c1cc(COc2cccc3cnccc23)on1)N1CCCC(CCCO)C1 (stereo not given) the results were Beta apoptosis 117*, CSC inhib 10, Calb FLC 5, MPTP inh 91*, Mdm2-MdmX inh 37 and MPTP counter 83*.
`COC(=O)/C=C1\SC(=NC(=O)c2cccc(Cl)c2)NC1=O` gave Beta apoptosis 0, CSC inhib 7, Calb FLC 2, MPTP inh 60*, Mdm2-MdmX inh -24 and MPTP counter 37*.
Clc1ccc(-c2csc3ncnc(NCCN4CCOCC4)c23)cc1 was read as Beta apoptosis 0, CSC inhib 13, Calb FLC -5, MPTP inh 0 and Mdm2-MdmX inh 45.
Screening c1ccc(-c2csc3ncnc(NCc4ccccn4)c23)cc1 returned Beta apoptosis 22, CSC inhib -5, Calb FLC 3, MPTP inh 62*, Mdm2-MdmX inh 40 and MPTP counter 33*.
